{
  "source": "PubChem BioAssay (NCATS)",
  "note": "Results filed as inconclusive are left out. Unmarked numbers belong to inactive results. Calls come from the whole dose curve; as a rule, active = well fitted activation curve with a large enough effect; inconclusive = small, poorly fitted or top-dose-only effect; inactive = no such curve, though single readings can be large or run the other way.",
  "data": [
    {"assay": "qHTS for Activators of Parkin Expression: LOPAC Validation Assay (FLuc Reporter) (AID 720573;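 note: 0% = DMSO and 100% = positive control compounds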)", "settings": "Cell line, PRKN promoter firefly luciferase reporter; series mostly up to 46.1 µM; activation: at the top concentration", "procedure,_shortened": "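A neuronal cell line harbouring FLuc and NLuc reporters behind the Parkin promoter was exposed to compounds for 24 h. Firefly luciferase signal, measured after 10 min with detection reagent, was scaled to DMSO and positive-control wells.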", "units": {"activation": "%"}, "values": [
      {"compound": "CC(C)(C)NCC(O)COc1cccc2[nH]c(=O)[nH]c12", "note": "(centres undefined)", "activation": -5.79},
      {"compound": "CC(C)(C)c1ccc(/C=C/C(=O)Nc2ccc3c(c2)OCCO3)cc1", "activation": 4.21},
      {"compound": "C=C1C[C@@]23CC[C@H]4[C@@](C)(CCC[C@@]4(C)C(=O)OC4OC(CO)C(O)C(O)C4O)[C@@H]2CC[C@]1(OC1OC(CO)C(O)C(O)C1OC1OC(CO)C(O)C(O)C1O)C3", "note": "(some centres undefined)", "activation": -12.5},
      {"compound": "O=C1OC(=O)C2C3CCC(O3)C12", "note": "(centres undefined)", "activation": 7.1},
      {"compound": "CCCCCCCCCCCCCCSCC(=O)O", "activation": -5.42},
      {"compound": "N#C/C(=C\\c1ccc(O)c(O)c1)C(=O)NCCc1ccccc1", "activation": 15.9},
      {"compound": "COc1ccc(-c2cc3ncc(C)n3c(Nc3ncccc3C(N)=O)n2)cc1OC", "activation": 26.9},
      {"compound": "CC(C)C[C@H](NC(=O)[C@H](O)[C@H](N)Cc1ccccc1)C(=O)O", "activation": -1.4},
      {"compound": "NC(=O)CNCCC(c1ccccc1)c1ccccc1", "activation": -2.23},
      {"compound": "NCC(O)C1CCCCCCC1", "note": "(centres undefined)", "activation": -7.08},
      {"compound": "Nc1nc2[nH]c(=O)cnc2c(=O)[nH]1", "activation": -7.84},
      {"compound": "Cn1c(=O)c2c(nc(/C=C/c3cccc(Cl)c3)n2C)n(C)c1=O", "activation": -6.52},
      {"compound": "O=C(O)CCC(=O)N1CCCC1C(=O)O", "note": "(centres undefined)", "activation": -8.41},
      {"compound": "Nc1ncnc2c1c(-c1ccc(Oc3ccccc3)cc1)cn2C1CCCC1", "activation": 0.304},
      {"compound": "Cc1nc2c(OCc3ccccc3)cccn2c1CC#N", "activation": 29.3},
      {"compound": "O=C(O)CCC/C=C\\C[C@@H]1[C@@H](/C=C/[C@H](O)C2Cc3ccccc3C2)[C@@H](F)C[C@@H]1O", "activation": -12},
      {"compound": "CCCCCCC(=O)OC1CC(C)(C)NC(C)(C)C1", "activation": -1.53},
      {"compound": "NCC(O)(CS(=O)(=O)O)c1ccc(Cl)cc1", "note": "(centres undefined)", "activation": -6.2},
      {"compound": "COc1ccc(C(=O)NCc2cccnc2)cc1C(=O)NCc1cccnc1", "activation": -9.68}
    ]}
  ]
}
